Test results published in PubChem BioAssay (NCATS).
Inconclusive results are not listed. Calls of active or inactive are those of the source. Calls follow the shape of the dose curve; as a rule, active = well fitted curve in the direction sought with a large enough effect; inconclusive = small, poorly fitted or top-dose-only effect, or another doubt; inactive = no such curve, though single readings can be large; an effect the other way counts as inactive or inconclusive. *1 amine or outer side, *2 acyl side, *3 side chain or, on linkers, in order; H or OH if unused. Where a SMILES comes first, the peptide text is derived from it. [ ]: non-standard residue; d: D form. The star is where a group is joined. ξ: configuration not given here. X9 = CCC(C)(N*)C(=O)C1CC[C@@H](C(=O)N[C@@H](Cc2ccccc2)C(=O)NCC(=O)O)N1; X8 = O=C([C@@H]1CC(O)CN1[*:1])[*:2]; aIle = CC[C@@H](C)[C@H](N)C(=O)O; Thr(3ξ) = CC(O)[C@H](N)C(=O)O; ξIva = CCC(C)(N)C(=O)O; Aib = CC(C)(N)C(=O)O

Assays:
CRL-7250 = normal cell line; assay: Cytotoxic Profiling of Annotated Libraries Using Quantitative High-Throughput Screening (AID 1296008); settings: Five cell lines viability, CellTiter-Glo ATP luminescence, 48-72 h; max response: active compounds read low; also: nearly all actives have a fitted effect of over 60% in size; as to max response: % is scaled to controls: 0 for no effect and ±100 for the full control effect
How it was run: (§1)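 Compounds were pin-transferred onto cells and incubated 48 or 72 hr at 37 degree Celsius, 95% humidity. CellTiter-Glo was added, plates sat 10 min at room temperature, then ATP-coupled luminescence was imaged as the viability read-out.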

HEK293 = assay: as above; settings: Five cell lines viability, CellTiter-Glo ATP luminescence, 48-72 h; max response: active compounds read low
How it was run: as §1

HaCat [1] = assay: as above; settings: Five cell lines viability, CellTiter-Glo ATP luminescence, 48-72 h; max response: active compounds read low
How it was run: as §1

KB-3-1 = assay: as above; settings: Five cell lines viability, CellTiter-Glo ATP luminescence, 48-72 h; max response: active compounds read low
How it was run: as §1

NIH3T3 = assay: as above; settings: Five cell lines viability, CellTiter-Glo ATP luminescence, 48-72 h; max response: active compounds read low
How it was run: as §1

HACAT [2] = assay: qHTS assay to identify novel small-molecules to repurpose for Merkel cell carcinoma treatment (AID 1296009); settings: MCC and control cell lines, CellTiter-Glo viability, 72 h; at 44.8 µM (top of the series) unless noted; also: nearly all actives have a fitted effect of over 60% in size
How it was run: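 Viability readout: ATP luminescence (CellTiter-Glo) after 72 hr drug exposure at 37 degree celsius. Dose-response format was 8 points for NPC and 11 points for MIPE; data normalized to in-plate controls.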

C33A = assay: Primary qHTS to identify gynecologic anti-cancer compounds using libraries of approved drugs and bioactive compounds (AID 1345084); settings: Gynecologic cancer cell panel viability, ATPlite luminescence, 48 h; series mostly up to 57.5 µM; also: % is scaled to controls: 0 for no effect and ±100 for the full control effect; nearly all actives have a fitted effect of over 55% in size
How it was run: (§2)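 ATP-based viability (ATPlite), 1,000 cells/well, 16 h pre-incubation, 48 h compound at 37 C, 5% CO2, 15 min RT before read.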

CAOV3 = assay: as above; settings: Gynecologic cancer cell panel viability, ATPlite luminescence, 48 h; series mostly up to 57.5 µM
How it was run: as §2

Es-2 = assay: as above; settings: Gynecologic cancer cell panel viability, ATPlite luminescence, 48 h; series mostly up to 57.5 µM
How it was run: as §2

HeLa = assay: as above; settings: Gynecologic cancer cell panel viability, ATPlite luminescence, 48 h; series mostly up to 57.5 µM
How it was run: as §2

Hek293T = assay: as above; settings: Gynecologic cancer cell panel viability, ATPlite luminescence, 48 h, control line for the selectivity index; series mostly up to 57.5 µM
How it was run: as §2

JEG-3 = assay: as above; settings: Gynecologic cancer cell panel viability, ATPlite luminescence, 48 h; series mostly up to 57.5 µM
How it was run: as §2

CASKI = assay: as above; settings: Gynecologic cancer cell panel viability, ATPlite luminescence, 48 h; series mostly up to 57.5 µM
How it was run: as §2

Cc1nc(-c2cccnc2)sc1C(=O)Nc1ccccc1-c1cn2c(CN3CCOCC3)csc2n1
inactive: max response (CRL-7250) -2.14% | max response (HEK293) -4.67% | outcome (HaCat [1]) | max response (KB-3-1) -10.4% | max response (NIH3T3) -1.07% | outcome (HACAT [2]) | Potency (C33A) | Potency (CAOV3) | Potency (Es-2) | Potency (HeLa) | Potency (Hek293T) | Potency (JEG-3)

CC1(C)C2CCC1(C)C(OC(=O)C(O)(CC(=O)O)CC(=O)O)C2 (stereo not drawn)
inactive: outcome (CRL-7250) | max response (HEK293) -0.502% | outcome (HaCat [1]) | outcome (KB-3-1) | max response (NIH3T3) 3.45% | outcome (HACAT [2]) | Potency (C33A) | Potency (CAOV3) | outcome (CASKI) | Potency (Es-2) | Potency (HeLa) | Potency (JEG-3)

CC1(C)CC[C@]2(C(=O)O[C@@H]3O[C@H](CO)[C@@H](O)[C@H](O)[C@H]3O)[C@H](O)C[C@]3(C)C(=CCC4[C@@]5(C)CC[C@H](O[C@@H]6OC[C@@H](O)[C@H](O)[C@H]6O)[C@@](C)(C(=O)O)C5CC[C@]43C)[C@@H]2C1 (stereo partly drawn)
inactive: max response (CRL-7250) -8.24% | max response (HEK293) -10.4% | outcome (HaCat [1]) | max response (KB-3-1) -4.94% | max response (NIH3T3) 4.43% | outcome (HACAT [2]) inactive [at 17.4 µM] | Potency (C33A) | Potency (CAOV3) | outcome (CASKI) | Potency (Es-2) | Potency (HeLa) | Potency (Hek293T) | Potency (JEG-3)

CC(C)(O)C1OC1C1=CC(=O)C2(C)OC2C1O (stereo not drawn)
inactive: outcome (CRL-7250) | max response (HEK293) -1.71% | outcome (HaCat [1]) | outcome (KB-3-1) | max response (NIH3T3) 3.09% | outcome (HACAT [2]) | Potency (C33A) | Potency (CAOV3) | Potency (Es-2) | Potency (HeLa) | Potency (Hek293T) | Potency (JEG-3)

CC[C@@H](C)[C@H](NC(=O)C(C)(C)NC(=O)[C@H](CCC(N)=O)NC(=O)C(C)(CC)NC(=O)[C@H](Cc1c[nH]c2ccccc12)NC(C)=O)C(=O)N[C@H](C(=O)NC(C)(C)C(=O)N[C@@H](CC(C)C)C(=O)NC(C)(C)C(=O)N1CCC[C@H]1C(=O)N[C@@H](CCC(N)=O)C(=O)NC(C)(C)C(=O)N1CC(O)C[C@H]1C(=O)NC(C)(CC)C(=O)C1CC[C@@H](C(=O)N[C@@H](Cc2ccccc2)C(=O)NCC(=O)O)N1)C(C)O (stereo partly drawn) (Ac-W[ξIva]Q[Aib][aIle][Thr(3ξ)][Aib]L[Aib]PQ[Aib][X8]-X9)
inactive: max response (CRL-7250) -9.43% | max response (HEK293) -13.1% | outcome (HaCat [1]) inactive; activator | max response (KB-3-1) -1.3% | max response (NIH3T3) -1.9% | outcome (HACAT [2]) inactive; activator [at 4.96 µM] | activity change, negative = cytotoxicity (C33A) -11% [at 6.55 µM] | activity change, negative = cytotoxicity (CAOV3) -26.3% [at 6.55 µM] | activity change, negative = cytotoxicity (Es-2) 1.15% [at 6.55 µM] | activity change, negative = cytotoxicity (HeLa) -27.1% [at 6.55 µM] | activity change, negative = cytotoxicity (Hek293T) -15.3% [at 6.55 µM]

CC(C)=C1CC2[C@](C)(CC[C@@H](OC(=O)C3(C)OC3C)[C@@]2(C)O)CC1=O (stereo partly drawn)
inactive: outcome (CRL-7250) | max response (HEK293) 4.03% | outcome (HaCat [1]) | max response (KB-3-1) 6.8% | max response (NIH3T3) -3.35% | outcome (HACAT [2]) | Potency (C33A) | Potency (CAOV3) | outcome (CASKI) | Potency (Es-2) | Potency (HeLa) | Potency (Hek293T) | Potency (JEG-3)

O=C(/C=C/c1ccc(O)cc1)OCC1OC(O)C(OC2OC(CO)C(O)C(O)C2O)C(O)C1O (stereo not drawn)
inactive: outcome (CRL-7250) | max response (HEK293) -3.95% | outcome (HaCat [1]) | max response (KB-3-1) 8.27% | max response (NIH3T3) 3.74% | outcome (HACAT [2]) inactive [at 17.4 µM] | Potency (C33A) | Potency (CAOV3) | outcome (CASKI) | Potency (Es-2) | Potency (HeLa) | Potency (Hek293T) | Potency (JEG-3)

COc1c2c(c(C)c3c1C(=O)OC3)OC1(C)CC(O)C34OC(O)(CCC3(C)C1C2)OC4(C)C (stereo not drawn)
inactive: outcome (CRL-7250) | max response (HEK293) -9.5% | outcome (HaCat [1]) | max response (KB-3-1) 7.14% | max response (NIH3T3) 2.29% | outcome (HACAT [2]) inactive [at 17.4 µM] | Potency (C33A) | Potency (CAOV3) | outcome (CASKI) | Potency (Es-2) | Potency (HeLa) | Potency (Hek293T) | Potency (JEG-3)

CC1(C)OC(=O)C=C[C@@]2(C)C1CC(=O)[C@]1(C)C2CC[C@@]2(C)[C@H](c3ccoc3)OC(=O)[C@H]3O[C@]321 (stereo partly drawn)
inactive: max response (CRL-7250) -0.596% | max response (HEK293) -1.27% | outcome (HaCat [1]) | outcome (KB-3-1) | max response (NIH3T3) -2.44% | outcome (HACAT [2]) inactive [at 17.4 µM] | Potency (C33A) | Potency (CAOV3) | outcome (CASKI) | Potency (Es-2) | Potency (HeLa) | Potency (Hek293T) | Potency (JEG-3)

CC(=O)c1[nH]cc(CCC(=O)O)c1CC(=O)O
inactive: outcome (CRL-7250) | max response (HEK293) -1.24% | outcome (HaCat [1]) | outcome (KB-3-1) | max response (NIH3T3) -3.85% | outcome (HACAT [2]) | Potency (C33A) | Potency (CAOV3) | outcome (CASKI) | Potency (Es-2) | Potency (HeLa) | Potency (Hek293T) | Potency (JEG-3)

CC(C)/C=C1/NC(=O)C(C(C)C)n2c1nc1c(O)cccc1c2=O (stereo not drawn)
inactive: outcome (CRL-7250) | max response (HEK293) -10.9% | outcome (HaCat [1]) | max response (KB-3-1) 3.96% | max response (NIH3T3) -2.82% | outcome (HACAT [2]) | Potency (C33A) | Potency (CAOV3) | outcome (CASKI) | Potency (Es-2) | Potency (HeLa) | Potency (Hek293T) | Potency (JEG-3)
